Among all 310,000 compounds or so, about 14,000 (4.5%) showed an effect of 50% or more. Effects have a minus sign here. This excerpt belongs to a sample that is enriched for strong results.
Each compound was assayed against human ether-à-go-go-related gene (hERG) potassium channel (human, UniProt Q12809) (assay: primary screen, population patch clamp on CHO cells stably expressing hERG; higher = less effect of the substance).
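Note: peak tail current of the secondary pulse compared with the same well before compound.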

Chain of human ether-à-go-go-related gene (hERG) potassium channel (Q12809 whole entry, looked up): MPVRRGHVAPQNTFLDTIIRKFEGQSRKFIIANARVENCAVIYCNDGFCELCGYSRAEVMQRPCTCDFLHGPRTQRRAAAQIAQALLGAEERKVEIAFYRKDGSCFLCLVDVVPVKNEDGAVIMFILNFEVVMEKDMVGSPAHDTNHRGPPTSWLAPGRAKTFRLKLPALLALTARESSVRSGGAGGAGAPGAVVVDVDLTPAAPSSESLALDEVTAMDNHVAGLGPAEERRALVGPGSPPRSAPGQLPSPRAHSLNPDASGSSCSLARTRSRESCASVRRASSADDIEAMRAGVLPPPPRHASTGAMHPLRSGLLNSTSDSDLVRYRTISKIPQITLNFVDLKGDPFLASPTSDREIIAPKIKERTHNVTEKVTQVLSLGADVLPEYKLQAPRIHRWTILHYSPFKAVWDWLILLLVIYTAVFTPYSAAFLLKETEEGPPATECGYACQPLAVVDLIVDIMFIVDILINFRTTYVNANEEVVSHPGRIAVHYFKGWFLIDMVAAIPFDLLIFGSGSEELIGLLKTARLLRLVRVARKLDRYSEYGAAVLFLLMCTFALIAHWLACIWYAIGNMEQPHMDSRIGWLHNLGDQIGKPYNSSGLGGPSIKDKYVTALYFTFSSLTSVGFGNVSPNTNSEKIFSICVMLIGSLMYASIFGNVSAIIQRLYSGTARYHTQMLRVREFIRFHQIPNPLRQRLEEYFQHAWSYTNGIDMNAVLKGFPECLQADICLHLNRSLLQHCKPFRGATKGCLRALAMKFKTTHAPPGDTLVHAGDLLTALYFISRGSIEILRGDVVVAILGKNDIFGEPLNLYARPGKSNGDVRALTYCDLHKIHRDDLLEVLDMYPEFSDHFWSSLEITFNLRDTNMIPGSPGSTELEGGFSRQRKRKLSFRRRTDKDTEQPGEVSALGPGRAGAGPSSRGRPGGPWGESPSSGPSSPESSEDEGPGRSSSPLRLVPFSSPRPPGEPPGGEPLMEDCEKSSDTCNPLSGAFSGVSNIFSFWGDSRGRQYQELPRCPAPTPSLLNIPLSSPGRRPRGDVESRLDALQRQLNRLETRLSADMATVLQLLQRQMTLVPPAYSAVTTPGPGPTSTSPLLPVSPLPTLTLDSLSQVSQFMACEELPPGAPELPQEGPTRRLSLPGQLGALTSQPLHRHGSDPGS

Structure (SMILES) | hERG current change (%, negative = inhibition) at 10uM [%]
CSc1oc(-c2ccc(F)cc2)nc1S(=O)(=O)c1ccc(F)cc1 | 3.51
CC(=O)Nc1cc(C(=O)NCc2ccco2)ccc1Sc1ccc(F)cc1 | -40.8
Oc1cc2c(cc1CN1CCc3ccccc3C1)OCO2 | -0.697
CN(C)CC(C)(C)CNC(=O)c1cc(=O)c2ccccc2o1.Cl | 19.6
COc1ccc(N(CC(=O)NCc2ccncc2)S(=O)(=O)c2ccc(C)c([N+](=O)[O-])c2)cc1 | -50.9
CCc1ccc(-c2cc(C(=O)Nn3cnnc3)c3ccccc3n2)cc1 | 10.7
CCn1c(C(=O)N2CCC(C(=O)N3CCN(c4ccccn4)CC3)CC2)cc2sccc21 | -60.5
COC(=O)C1=C(c2cc3ccccc3s2)C[C@@H]2CC[C@H]1N2C(=O)NCCNC(C)=O | 2.06
CCn1cc(C(=O)NCC2CCCO2)c(=O)c2cc(S(=O)(=O)N(C)C3CCCCC3)ccc21 (stereo not shown) | -31.6
O=c1cc(CSc2nnc(C3CC3)n2Cc2ccccc2)nc2sccn12 | 11.7
NC(=O)CC(NC(=O)Cc1ccc(Cl)cc1)c1ccc(NC2CC3CCC2C3)c([N+](=O)[O-])c1 (stereo not shown) | -3.01
Cc1ccc(C(=O)n2nnc3ccccc32)cc1 | 7.37
O=C(NCCCNc1ccnc2cc(Cl)ccc12)c1ccccc1F | -72.4
O=C(COC(=O)C1CCC(=O)N1)Nc1ccc(Br)cc1 (stereo not shown) | 12
COc1ccc(C2=NOC(C(=O)N3CCN(C(=O)c4ccco4)CC3)C2)cc1OC (stereo not shown) | 0.127
CC(C)NC(=O)C(=O)NCCCN1CCOCC1 | 25.1
COc1cccc2cc(C(=O)n3ccc(C)n3)c(=O)oc12 | 8.24
Cc1ccc2c(c1)N(CC(=O)NCc1cccs1)C(=O)CO2 | 5.4
O=C(NCc1cccnc1)c1ccccc1NS(=O)(=O)c1ccc(F)cc1F | 9.6
CCC1(CC)C(=O)N(C)C(=O)NC1=Nc1ccccc1 | 15.8
CS(=O)(=O)c1ccccc1C(=O)Nc1cc2c(cc1C(=O)O)OCCCO2 | -57.3

Structure (SMILES) | hERG current change (%, negative = inhibition) at 10uM [%]
O=C1NN(c2cccc(Br)c2)C(=O)/C1=C\c1ccc(O)cc1 | 12
Cc1cc(N2CCN(c3ccccc3)CC2)nc(N)n1.Cl | -42.9
CCc1ccccc1NC(=S)N(CCN1CCCCCC1)Cc1ccco1 | -46.8
O=S(=O)(c1ccc(SCCO)nc1)N1CCOCC1 | -2
O=C(CN1CCN(S(=O)(=O)c2ccccc2)CC1)Nc1ccccc1Cl | -6.93
O=C(C1CCN(S(=O)(=O)c2cccc3nsnc23)CC1)N1CCCCC1 | 2.03
CCc1cccc(NS(=O)(=O)c2c(C)[nH]c(=O)[nH]c2=O)c1 | 20.8
CC1CCCN(C(=S)Nc2ccc3nc4n(c(=O)c3c2)CCCCC4)C1 (stereo not shown) | -66.1
CC(C)CN(CC(C)C)C(=O)CN1C(=O)NC2(CCc3ccccc3C2)C1=O (stereo not shown) | -8.61
COc1cccc(NC(=S)N(CCN2CCCCC2)Cc2ccco2)c1 | -43.9
COc1ccc(-n2c(CN3CCN(c4ccccn4)CC3)nc3ccc([N+](=O)[O-])cc3c2=O)c(OC)c1 | -55.5
CC1(c2ccc(OC(F)F)cc2)NC(=O)N(CC(=O)Nc2cccc(F)c2)C1=O (stereo not shown) | 2.79
O=C1CCCC(O)=C1N=Nc1cccc(S(=O)(=O)N2CCOCC2)c1 | -1.24
O=C(CCNC(=O)c1ccc([N+](=O)[O-])cc1)Nc1ccccc1N1CCCCC1 | -34.9
COc1ccc(C2/C(=C(/O)c3ccc(C)cc3)C(=O)C(=O)N2C)cc1 (stereo not shown) | -2.36
Cc1ccc(C(=O)N/C(=C/c2ccc(Cl)cc2)C(=O)N2CCOCC2)cc1 | -32.6
CCOC(=O)Nc1cccc(NC(=O)c2cc(OC)cc(OC)c2)c1 | -53.7
COc1ccccc1C(=O)N1CCC(N2CCN(c3ccccc3)CC2)CC1 | -8.58
CN(c1ccc(C(=O)N2CCCCC2)cc1)S(=O)(=O)c1ccccc1 | -10.8
CCN(CC)c1cc(C)c2cc(NC(=O)CNC(C)=O)ccc2n1 | -11.3
O=C(/C=C\c1ccco1)Nc1ccc(N2CCN(C(=O)c3ccccc3)CC2)cc1 | -55.7

Structure (SMILES) | hERG current change (%, negative = inhibition) at 10uM [%]
CCOc1ccccc1NC(=O)NC1(C(=O)NCC2CCCO2)CCCCC1 (stereo not shown) | 15
Cc1ccc(Cl)cc1N1CCN(CC(O)COC(C)C)CC1.Cl (stereo not shown) | -63.7
CC1(C)NC(=O)N(CCCC(=O)Nc2ccc(C(F)(F)F)cc2)C1=O | -16.9
CC(CCc1ccc(O)cc1)N1CCC(Oc2ccc(C(=O)N3CCCC3)cc2)CC1 (stereo not shown) | -55.7
O=C(NCCc1c[nH]c2ccccc12)/C(=C/c1cccnc1)NC(=O)c1ccco1 | -64.7
Cc1cccc(CSc2nnc(CCNC(=O)OC(C)(C)C)o2)c1 | -7.22
COc1ccc(-c2nc(CN3CCCCC3CCc3ccccn3)c(C)o2)cc1 (stereo not shown) | -90.7
O=C(c1ccc(CNS(=O)(=O)c2ccccc2)cc1)N1CCN(c2ccccn2)CC1 | -28.5
CCCCNCCOCCOc1ccccc1-c1ccccc1.O=C(O)C(=O)O | -50.1
O=C1/C(=C\c2ccco2)SC(=S)N1Cc1ccccc1 | 10.8
COc1ccc(N2CC(C)Cn3c2nc2c3c(=O)[nH]c(=O)n2C)cc1 (stereo not shown) | -24.3
CN(CC(CC(=O)Nc1nncs1)c1ccccc1)S(=O)(=O)c1ccccc1 (stereo not shown) | -14.2
COc1ccccc1-n1cnc2c(c1=O)c1nc3ccccc3nc1n2-c1ccc(C)cc1 | -19.7
COCCc1ncc(CN2CCCC(C(=O)Nc3cccc(-c4cccc(C)c4)c3)C2)cn1 (stereo not shown) | -56.6
O=C(CCC(=O)Nc1ccccc1)NNC(=O)c1ccco1 | 8.99
O=C(Nc1ccc(O)cc1)c1cc2n(n1)C(C(F)(F)F)CC(c1ccco1)N2 (stereo not shown) | -5.45
COc1cc(C(=O)N(C)CCOc2ccc(C)cc2)ccc1OC1CCN(C(C)=O)CC1 | 8.41
CN1CC(C(=O)c2cccs2)C(c2ccc(Cl)cc2)C1 (stereo not shown) | -49.2
O=C(CN1CCN(c2ccc([N+](=O)[O-])cc2Cl)CC1)N1CCOCC1 | -45.2
